Data as given in the supplement of paper PMC7366291.
Counter-ions that a name gives are not always drawn. ± gives the standard deviation or the standard deviation of the averaged measurements.

Assays:
Details in all cases: 25 µM; exposure: 24-48 hpf
[1] = system: Danio rerio Tg(wt1b:EGFP) embryo, pronephros; assay: glomerular separation, fold change vs DMSO control; higher = glomeruli further apart (abnormal)
Method in brief: (§1)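 Using a Fiji macro, distances and angles were calculated from 16 reference points set by hand on maximum projections of pronephroi imaged dorsally (470 nm, 10 z-slices) in agarose-filled 96-well plates. The dechorionated Tg(wt1b:EGFP) zebrafish embryos had received 25 μM compound in 0.5% DMSO in HEPES-buffered E3 with 0.003% PTU from 24 to 48 hpf at 28.5°C. Values more than 2 SD from a feature's mean were excluded. Each feature appears as a fold change over the mean of DMSO-treated embryos from the same day.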

[2] = system: Danio rerio Tg(wt1b:EGFP) embryo, pronephros; assay: glomerular width (mean of left and right), fold change vs DMSO control; higher = wider glomerulus
Method in brief: as §1

[3] = system: Danio rerio Tg(wt1b:EGFP) embryo, pronephros; assay: fraction of imaged embryos annotated as normal kidney; higher = less nephrotoxic; extreme values may be limits of the assay
Method in brief: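 Dechorionated Tg(wt1b:EGFP) zebrafish embryos were incubated with 25 μM compound in 0.5% DMSO, 5 mM HEPES-buffered E3 and 0.003% PTU from 24 to 48 hpf at 28.5°C. Pronephroi were then imaged by widefield fluorescence, and the fraction of embryos per treatment assigned by hand to the normal-kidney category is given.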

[4] = system: Danio rerio Tg(wt1b:EGFP) embryo, pronephros; assay: pronephric angle neck segment to proximal convoluted tubule (mean of left and right), fold change vs DMSO control; higher = larger pronephric angle
Method in brief: as §1

Structure (SMILES) | glomerular separation [1] | glomerular width [2] | fraction of imaged embryos annotated as normal kidney [3] | pronephric angle neck segment [4]
CC(=O)NC[C@H]1CN(c2ccc(N3CCOCC3)c(F)c2)C(=O)O1 [Linezolid] | 0.987 ± 0.23 | 1.02 ± 0.019 | 0.917 | 0.936 ± 0.029
Cc1ccc(C)c(OCCCC(C)(C)C(=O)O)c1 [Gemfibrozil] | 5.88 ± 2.2 | 0.602 ± 0.06 | 0 | 1.73 ± 0.11
C[C@]12CCC(=O)C=C1C=C[C@@H]1[C@@H]2CC[C@@]2(C)[C@H]1CC[C@@]21CCC(=O)O1 [Canrenone] | 1.24 ± 0.51 | 0.798 ± 0.02 | 0.818 | 1.07 ± 0.031
NC(=O)c1ncn([C@@H]2O[C@H](CO)[C@@H](O)[C@H]2O)n1 [Ribavirin] | 0.913 ± 0.3 | 0.965 ± 0.025 | 0.75 | 0.985 ± 0.017
CCN[C@H]1C[C@H](C)S(=O)(=O)c2sc(S(N)(=O)=O)cc21 [Dorzolamide hydrochloride] | 1.08 ± 0.35 | 0.955 ± 0.029 | 0.75 | 1.024 ± 0.0028
Cn1cnc2c1c(=O)[nH]c(=O)n2C [Theobromine] | 0.91 ± 0.41 | 0.947 ± 0.022 | 0.667 | 1.0118 ± 0.00063
NC1CCN(c2c(F)cc3c(=O)c(C(=O)O)cn(C4CC4)c3c2Cl)C1 (stereo unspecified) [Clinafloxacin] | 1.2 ± 0.45 | 1.03 ± 0.087 | 1 | 0.962 ± 0.038
Cc1ncc([N+](=O)[O-])n1CC(C)O (stereo unspecified) [Secnidazole] | 0.775 ± 0.29 | 0.9842 ± 0.0045 | 0.833 | 0.9777 ± 0.0024
CCCCOc1ccc(C(=O)CCN2CCCCC2)cc1 [Dyclonine hydrochloride] | 0.982 ± 0.26 | 1.02 ± 0.071 | 0.833 | 1.004 ± 0.0035
